# Bioassay records from PubChem.
# In the library only some 5.3% were active in any assay of this set; here they are far more common.
# FMDV antiviral – antivirals against foot and mouth disease virus | AID 1159524 | Potency, µM (doses to about 57.9 µM), inactives show at the top dose activity change, negative = inhibition, actives largely listed as inhibitors | 410,000 compounds, 1.2% hits | FMDV antiviral cell-based qHTS; calls by dose curve; tested in HEK293T cells; further: read-out not given here; nearly all actives have a fitted effect of over 45% in size
# HCV inhibitor – HCV inhibition | Huh7.5.1 HCVcc-Cre infection, luciferase reporter, 44 h | Potency, µM (doses to about 41.8 µM), for the others: at the top dose activity change, negative = inhibition, usual class: inhibitors | 340,000 compounds, 3.4% hits | AID 651820; active means well fitted inhibition curve with a large enough effect; inconclusive means small, poorly fitted or top-dose-only effect, or another doubt; inactive means no such curve, though single readings can be large or run the other way
#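 A cell-based infection assay in which seeded cells (1,000 per well) receive test compound after 4 h, are inoculated with HCVcc-Cre at approximately 0.5 moi, and are incubated 44 h before luminescence detection.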
# Lassa entry inh – Lassa virus entry inhibition | Lassa virus pseudotype entry inhibition, cell reporter | Potency, µM (top dose mostly 37.9 µM), for inactives: at the highest dose activity change, negative = inhibition, actives largely listed as inhibitors | 300,000 compounds, 1.2% hits | AID 540256; calls by dose curve; tested in HEK293 cells; further: nearly all actives have a fitted effect of over 50% in size
# Vaccinia Venus – inhibitors of vaccinia virus (Venus reporter); Vaccinia virus Venus reporter expression, fluorescence; Potency, µM (top dose mostly 36.5 µM), inactives show at the top dose activity change, negative = inhibition, hits mostly inhibitors; 330,000 compounds, 0.46% hits; AID 720580; calls by dose curve; tested in A549 cells; further: nearly all actives have a fitted effect of over 30% in size
# MARV entry inh – inhibitors of Marburg virus binding or cell entry; Potency, µM (doses to about 37.8 µM), without a hit: at the highest dose activity change, negative = inhibition, hits mostly inhibitors; Marburg virus pseudotyped entry inhibition, cell reporter; 300,000 compounds, 1.8% hits; calls by dose curve; tested in HEK293 cells
# VACV mCherry inh – vaccinia inhibition (mCherry reporter); Vaccinia virus mCherry reporter infection, fluorescence; Potency, µM (doses to about 36.5 µM), for inactives: top-dose activity change, negative = inhibition, most hits filed as inhibitors; 310,000 compounds, 0.63% hits; AID 720579; calls by dose curve; tested in A549 cells; further: nearly all actives have a fitted effect of over 35% in size
# Active calls of the source: *; i = inactive; u = inconclusive; x = not tested or not shown; [ ] = another dose, or the depositor's remark. On the % scale 0 is the no-effect control and ±100 the full control effect; potency means the concentration at half of the fitted maximal effect.
SMILES,FMDV antiviral,HCV inhibitor,Lassa entry inh,Vaccinia Venus,MARV entry inh,VACV mCherry inh
O=C1CN(C(=O)c2ccc(S(=O)(=O)N3CCCC3)cc2)C(c2ccc(F)cc2)c2cc(Br)ccc2N1 (centres undefined),0.0%,x,u,-11.0%,u,-22.1%
Cc1cc(N2CCOCC2)nc2ccc(NC(=O)CCC(=O)N3CCN(c4cccc(C(F)(F)F)c4)CC3)cc12,-26.8%,11.2µM*,u,u,u,u
COC(=O)[C@H]1[C@@H](C)N(CCc2cc(OC)c(OC)c(OC)c2)C(=O)N[C@H]1c1ccccc1,-13.6%,22.4µM*,x,-19.4%,-23.7%[14.2 µM],-12.2%
COc1ccc(CC(=O)Nc2nc(C)cs2)cc1S(=O)(=O)N1CCOCC1,15.4%,3.9%,x,x,x,x
CC(NC(=O)NC(N)=O)(C(F)(F)F)C(F)(F)F,x,10.5%,9.5%,-19.1%,-16.5%,-13.3%
Cc1nn(C)c2c1c(-c1ccccc1)cc(=O)n2C(C)C(=O)NCCc1ccc(Cl)cc1 (centres undefined),-14.2%,x,0.0%[46.1 µM],5.3%,x,3.0%
O=C(N/N=C/c1c(O)ccc2ccccc12)c1ccc(CO)nc1,-11.2%,11.2µM*,u,-19.8%,11.2µM*,u
Cc1c(C(=O)N2CCOCC2)oc2ccc(S(=O)(=O)N3CCCC3)cc12,-13.8%,7.3%,-21.6%,-15.5%,10.6%,-18.1%
O=C1/C(=C\c2cccc(O)c2O)SC(=S)N1Cc1ccccc1,u,25.1µM*,u,34.3%,u,-15.2%
Cc1cc(Sc2ncnc(N)c2[N+](=O)[O-])ncn1,20µM*,u,11.2µM*,-10.6%,u,i
Cc1ccccc1OCC(=O)OCC(=O)NC1CCCCCC1,-9.3%,6.8%,-3.5%,-1.6%,9.0%,-5.5%
COc1ccccc1Nc1nc2ccc(C)cc2n2cnnc12,17.6%,6.31µM*,x,x,x,x
CCOc1cc(/C=N/NC(=O)COc2ccc(C)cc2)ccc1OC(=O)c1cccs1,x,2.4%,u,-8.0%,16.4%,i
COc1ccc2c(c1)[nH]c1c(N3CCN(Cc4ccc5c(c4)OCO5)CC3)ncnc12,6.31µM*,u,u,u,u,u
COc1ccc(-c2csc(Nc3ccc(C)cn3)n2)cc1OC,-9.8%,12.6µM*,x,x,x,x
COc1ccc(O)c(/C=N/NC(=S)NCCc2ccccc2)c1,-23.8%,u,u,u,u,u
Cc1cc(N2C(=O)C(=O)/C(=C(\O)c3ccc(F)cc3)[C@@H]2c2ccc(F)cc2)no1,x,x,x,x,2.2%,x
Cc1cc(C)n(-c2nc3ccccc3nc2N2CCN(c3cccc(C(F)(F)F)c3)CC2)n1,-20.3%,x,0.3%[46.1 µM],-8.0%,-0.5%[46.1 µM],-4.7%
COc1ccc2[nH]c(O)c(N=O)c2c1,-11.8%,-4.4%,-3.9%,-15.2%,15.3%,i
CCCCCCN1Cc2ccccc2C1,-8.3%,9.3%,-2.1%,1.0%,u,x
C=CCNC(=S)NNc1nc(Nc2ccccc2)nc(N2CCCCC2)n1,-8.3%,0.6%,2.0%,-6.6%,-19.6%[46.1 µM],-9.6%
Cc1ccc(S(=O)(=O)N(C)C)cc1-n1c(SCC(=O)Nc2ccc(F)cc2)nc2ccccc2c1=O,-7.8%,u,x,x,-3.2%,x
O=C(N/N=C/c1sc2ccccc2c1O)c1cccc2ccccc12,27.7%,1.78µM*,u,u,14.1µM*,u
O=C(O)c1cc(-c2ccccc2)c(N2CCOCC2)s1,-12.1%,-2.6%,6.3%,-9.1%,7.0%,-16.8%
FC(F)Sc1ccc(NC(=S)NCC2CCCCC2)cc1,9.0%,31.6µM*,-25.5%,x,-26.2%,x
SMILES,FMDV antiviral,HCV inhibitor,Lassa entry inh,Vaccinia Venus,MARV entry inh,VACV mCherry inh
CC(=O)c1ccc(N2CCN(C(=O)CCC(=O)Nc3ccc4nc(N5CCN(C)CC5)cc(C)c4c3)CC2)cc1,1.1%,8.91µM*,11.1%[46.1 µM],u,u,u
COc1ccc(NC(=O)N2CCc3c([nH]c4ccc(OC)cc34)C2c2ccc(OC)cc2)cc1 (centres undefined),-16.5%,x,u,-4.3%,x,-6.2%
O=C(Cc1n[nH]c(=O)c2ccccc12)OCc1c(Cl)cccc1Cl,-1.7%,5.3%,0.631µM*,20.1%,0.517µM*,u
O=C(NCc1ccco1)c1ccc2c(c1)C(=O)c1ccccc1-2,67.5%,u,23.1µM*,x,u,x
COC(=O)C1=C(C)N(Cc2ccco2)C(=O)/C1=C\c1ccc([N+](=O)[O-])cc1,22.4µM*,3.5%,u,10.4%,u,-6.9%
CN(CCOc1ccc(Cl)cc1)C(=O)c1cccc(S(=O)(=O)N2CCN(c3ccccc3)CC2)c1,u,3.55µM*,x,x,x,x
Nc1c(C(=O)Nc2cccc(F)c2)nnn1-c1ccc2c(c1)OCCO2,-18.3%,-26.0%,3.98µM*,-12.9%,u,-17.1%
CC(C)[C@@H](OCc1ccccc1)[C@H](C)/C=N/OC[C@@H](C)[C@H](OCc1ccccc1)C(C)C,x,x,x,x,25.4%[14.2 µM],x
COc1ccc(C(=O)Nc2ccc(NC(C)=O)cc2)cc1S(=O)(=O)N1CCCCC1C (centres undefined),-3.8%,u,x,x,x,x
COc1ccc2nc(C)cc(SCC(=O)N/N=C/c3cccc4ccccc34)c2c1,-19.6%,10µM*,13µM*,x,u,x
O=C1N(Cc2cccc(Cl)c2)C[C@@H]2C[C@@H](c3cccn3-c3cccnc3)N3CCC[C@@]123,u,10µM*,u,-10.5%,12.6µM*,-12.7%
c1ccc(CN2C3=NCCN3c3ccccc32)cc1,u,u,5.1%,4.7%,u,i
Cc1cccc(N2CCN(C(=O)c3ccc4c(Cl)c5c(nc4c3)CCCC5)CC2)c1C,-12.6%,x,28.8%[46.1 µM],-18.2%,9.9%[46.1 µM],-26.1%
Cc1ccc(S(=O)(=O)CCC(=O)Nc2nc(C(C)(C)C)cs2)cc1,-26.0%,-20.6%,x,x,x,x
CC(C1CC1)N(Cc1ccccc1)C(=O)NC(=O)c1ccc(F)cc1 (centres undefined),11.6%,-1.8%,11.2µM*,-26.3%,4.7%,-3.4%
O=C(COC(=O)CSc1ccc(Cl)cc1)Nc1ccccc1,-16.9%,14.1µM*,x,x,x,x
Cc1nc2c(OCc3ccc(OC(F)F)cc3)cccn2c1N(C)C(=O)CCC1CCCC1,25.1µM*,x,x,-15.4%,x,-3.0%
CC(C)(C)c1ccc(/C=C2\Oc3cc(OC(=O)N4CCOCC4)ccc3C2=O)cc1,u,u,8.91µM*,-7.1%,u,-10.7%
COCCn1ccc2c(OCC(=O)NCc3ccc(C)cc3)cccc2c1=O,-9.7%,6.3%,u,-12.5%,19.6%,-12.1%
CCN1CCN(CCCNC(=O)c2ccc3c(=O)n(CCc4ccccc4)c(=O)[nH]c3c2)CC1,-6.3%,10µM*,x,-3.0%,u,6.1%
Cc1nn(C)c2c1c(C(F)(F)F)cc(=O)n2C(C)C(=O)NCc1ccccc1 (centres undefined),-27.5%,x,16.3%[46.1 µM],-6.5%,x,-10.7%
CCOC(=O)C1=C(CNCc2ccc(C)cc2)NC(=O)NC1c1ccc(OC)cc1 (centres undefined),-21.9%,u,u,u,5.01µM*,x
O=C(N/N=C/c1sc2ccccc2c1O)c1ccccc1,-2.6%,4.47µM*,u,-23.3%,u,10µM*
CCN(CC)CCCN(C(=O)c1ccc(Br)cc1)c1nc(-c2ccc(OC)cc2)cs1,-8.4%,u,u,-16.7%,3.55µM*,u
